Bioassay records as filed in PubChem.
Only a selection was taken, and hits are over-represented in it overall.
14-3-3 PPI = modulators of 14-3-3 gamma protein binding, primary screen, biochemical, fluorescence polarization; 14-3-3 protein gamma (Homo sapiens), P61981; FP, 14-3-3gamma / TMR-pS259-Raf peptide binding; inhibition, % at 40 µM; 0.19% of 160,000 active; in the data active = inhibition above about 30%;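 note: 0% = protein plus tracer without compound and 100% = blank with tracer alone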
Target sequence (P61981 whole entry, looked up): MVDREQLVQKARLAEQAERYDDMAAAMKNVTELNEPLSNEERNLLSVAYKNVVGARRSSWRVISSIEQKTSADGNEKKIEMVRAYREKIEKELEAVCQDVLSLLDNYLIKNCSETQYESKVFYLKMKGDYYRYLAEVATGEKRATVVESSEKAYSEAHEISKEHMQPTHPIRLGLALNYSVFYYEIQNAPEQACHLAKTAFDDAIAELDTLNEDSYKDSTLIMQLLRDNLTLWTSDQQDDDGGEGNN
The depositor's hits bear a star; + = active, no number; ! = not active in a repeat.

SMILES	14-3-3 PPI
CC(C)NS(=O)(=O)c1cccc2cccnc12	-8
O=C(COc1ccc2c(c1)C(=O)CC1(CCCCC1)O2)NCc1ccccn1	-10
Cc1cccc(-n2ccnc2SCC(=O)Nc2cc(C(F)(F)F)ccc2Cl)c1C	-9
Cn1c(=O)c(NC2CCCCC2)c2c3c(cccc31)C(=O)c1ccccc1-2	32*
O=C1Nc2cc(C(=O)N3CCOCC3)ccc2SC1N1CCOCC1 (centres undefined)	38*!
COc1ccc(CNC(=O)Cn2cc3c(n2)CCCCC3)cc1	2
OCCN1CCN(CC#CCn2c3ccccc3c3ccccc32)CC1	-2
Cc1c(Cl)cccc1NC(=O)c1ccc(Oc2cccc(C(F)(F)F)c2)c(S(=O)(=O)N2CCCC2)c1	0
CCCCCCSc1nnc2c(n1)OC(c1cccnc1)Nc1ccccc1-2 (centres undefined)	68*
O=S(=O)(Nc1ccc(-c2csc(-c3ccccc3)n2)cc1)c1ccc(Cl)cc1	-7
CSc1nnc2c(n1)OC(C1CC=C(C)CC1)Nc1ccccc1-2 (centres undefined)	37*!
O=C1c2ccccc2-c2nc(-c3ccccc3)cc3cccc1c23	-14
CCSc1c(C(N)=O)ccc2c1C(=O)c1ccccc1C2=O	-42
Cc1ccc(C2=CC(c3ccco3)n3ncnc3N2)cc1 (centres undefined)	-25
CC(=O)N1CC=C2C(C#N)=C(N)C(C#N)(C#N)[C@H](c3ccoc3)[C@H]2C1	-8
COc1ccccc1-c1coc2c(CN3CCOCC3)c(O)ccc2c1=O	30*
COc1ccc(Cl)cc1C(=O)Nc1ccc(NC(=O)c2cccs2)cc1	-8
Cc1ccc(C2C3CN(C(C)C)CC=C3C(C#N)=C(N)C2(C#N)C#N)cc1 (centres undefined)	36*
Cc1cc(C)cc(N2C(=O)C3C(c4ccccc4Cl)OC4(C(=O)c5ccccc5C4=O)C3C2=O)c1 (centres undefined)	5
CCOc1ccc(C=Nc2cc([N+](=O)[O-])ccc2C)c(O)c1	+
CCCCSc1nnc2c(n1)OC(c1ccccc1)Nc1ccccc1-2 (centres undefined)	-3
CCN1/C(=C/c2ccc3cc(OC)ccc3[n+]2CC)Sc2ccc(C)cc21	42*
CCSc1nnc2c3c4c(sc3nc(C)n12)CCCC4	-19
CCN(CC)Cc1c(O)c(Cl)cc2c(C)cc(=O)oc12	63*
CCN1CCN(CCCNC(=O)c2cc3cc4ccc(C)cc4nc3o2)CC1	-9
SMILES	14-3-3 PPI
CC1=C(C(=O)Nc2ccccc2)C(c2ccc([N+](=O)[O-])cc2)NC(=S)N1 (centres undefined)	4
CCOC(=O)C1=C(C)NC(C)=C(C(=O)OCC)C1c1ccc(-c2ccccc2)o1	40*
Cn1c(=O)c(N2CCOCC2)c2c3c(cccc31)C(=O)c1ccccc1-2	50*
O=C(Nc1nc(-c2cccs2)cs1)c1ccc(Cc2ccccc2)cc1	7
COc1ccc(C2C(C(=O)N3CCN(C)CC3)CCC(=O)N2c2cc(OC)c(OC)c(OC)c2)cc1 (centres undefined)	-6
CN1C(=O)c2cccc(NCCCCN3C(=O)c4ccccc4C3=O)c2C1=O	0
COc1cc(C=Nc2ccc(NC(C)=O)cc2)cc(OC)c1OC	-1
CCC(Sc1nc(N)cc(=O)[nH]1)C(=O)Nc1ccc(S(N)(=O)=O)cc1 (centres undefined)	-10
Cn1c(=O)c(=O)n(C)c2cc(S(=O)(=O)NC3CCCCCC3)ccc21	-2
COc1ccc(-c2oc(NC(=O)C(F)(F)F)c(C#N)c2-c2ccc(OC)cc2)cc1	-7
Cc1ccc(N=Cc2ccccc2O)c(C(=O)c2ccccc2)c1	-2
Cc1cc(C)cc(-n2ccnc2SCC(=O)Nc2c(C)cc(C)cc2C)c1	1
CC1CC(C)CN(S(=O)(=O)c2ccc(-c3nc4ccccc4s3)cc2)C1 (centres undefined)	-1
CCSc1nnc2c(n1)OC(c1ccccc1F)Nc1ccccc1-2 (centres undefined)	3
Cc1ccc(CCNC(=O)CCc2cn(C)c3ccccc23)cc1	-1
O=C(Cn1c(=O)n(-c2ccc(F)cc2)c(=O)c2sccc21)N1CCCCCC1	2
CCC(=O)N1CCc2cc(S(=O)(=O)NCCN3CCCCC3C)ccc21 (centres undefined)	0
CC(=O)C12c3ccccc3C(c3ccccc31)C1C(=O)N(c3ccc([N+](=O)[O-])cc3Br)C(=O)C12 (centres undefined)	-11
Cc1cc(Br)cc(C=Cc2[nH]c(=O)[nH]c(=O)c2[N+](=O)[O-])c1O	-3
CC1=NN(C(=O)c2ccc(Cl)cc2)C(O)(c2cccc([N+](=O)[O-])c2)C1 (centres undefined)	-4
CC1=C(C(=O)OCc2ccccc2)C(c2cccc([N+](=O)[O-])c2)NC(=O)N1 (centres undefined)	-6
COc1cc(NC(=O)c2ccc3c(=O)n(Cc4cccc(Br)c4)c(=S)[nH]c3c2)cc(OC)c1OC	-3
CCCn1c(C(O)(c2ccccc2)c2ccccc2)nc2ccccc21	-3
CC1(C)Cc2c(c(N3CCOCC3)nc3sc4c(N5CCOCC5)ncnc4c23)CO1	1
CC(=O)Oc1c(S(=O)(=O)c2ccccc2)c(C)nn1-c1ccccc1	-11
SMILES	14-3-3 PPI
CCN(C(=O)CN1C(=S)NC(C)(C)CC1C)c1ccc(C)c(C)c1 (centres undefined)	-5
Cc1ccc(CNC(=O)c2ccc(N(C)S(=O)(=O)c3ccccc3)cc2)cc1	53*
O=C(O)CCC(=O)C12CC3CC(CC(C3)C1)C2	0
Oc1ccc(N=Cc2ccc(OCc3ccccc3)cc2)cc1	35*
O=C(CSc1nc2c(c(=O)n1-c1ccccc1)SCC2)Nc1ccccc1	-5
Clc1ccccc1C1C=C(c2cccs2)Nc2nnnn21 (centres undefined)	-5
CCC(=O)OCCNc1ccc2noc3c2c1C(=O)c1ccccc1-3	141*
Cc1cccc(N(C)S(=O)(=O)c2cccc3cccnc23)c1	1
C=CCSc1nnc2c(n1)OC(c1ccncc1)Nc1ccc(Br)cc1-2 (centres undefined)	-25
Cc1ccc(S(=O)(=O)N=C(N)Nc2nc3ccccc3s2)cc1	-3
Cc1nc(N2CCC(C(N)=O)CC2)c2cc(C)sc2n1	1
O=C1c2ccccc2C(=O)c2cc(Br)ccc21	-6
Cc1ccc(NC(=O)c2ccc(F)c(S(=O)(=O)NC3CCCC(C)C3C)c2)cc1F (centres undefined)	-19
Cc1cc(=O)oc2c(CN(CC(C)C)CC(C)C)c(O)ccc12	-18
Cc1cc(Br)ccc1N=Cc1c(O)ccc2ccccc12	-2
CN(C)c1c([N+](=O)[O-])c(=O)oc2ccccc12	9
CCSCCOC(=O)C1=C(C)NC2=C(C(=O)CC(c3cccs3)C2)C1c1coc2ccc(C)cc2c1=O (centres undefined)	0
CCOc1ccccc1NC(=O)C1=C(C)NC(=S)NC1c1ccccc1C (centres undefined)	-5
CCC(=O)Oc1ccc(C(=O)Nc2ccc(C)cc2Br)cc1	3
CC1(C)CC(=O)C2=C(C1)Nc1ccccc1N(C(=O)Cc1ccccc1)C2c1cccc(Cl)c1 (centres undefined)	8
O=C(Nc1cc(N=Cc2cc(Cl)ccc2O)ccc1Cl)c1ccccc1	-5
CCCSc1nnc2c(n1)OC(c1ccccc1Cl)Nc1ccccc1-2 (centres undefined)	33*
CCc1ccc(NC(=O)c2cc(S(=O)(=O)N3CCC(Cc4ccccc4)CC3)ccc2F)cc1	-1
COCCNC(=O)c1ccc2c(c1)nc(C)n2-c1ccccc1OC	-129
Cc1ccc(N2C(=O)C(N3C(=O)c4ccccc4C3=O)C2c2ccc3c(c2)OCO3)cc1 (centres undefined)	3
